Only a selection was taken, and hits are over-represented in it overall.
Pf apPOL inh – Pf-apPOL DNA polymerase inhibition; AID 1794808; Recombinant Pf-apPOL, molecular beacon fluorescence, 1.5 h; hit rate 0.25% among 210,000; inhibition, % at 10 µM
mHTT-CaM PPI inh – inhibitors of human mutant huntingtin-calmodulin interaction. P42858. AlphaScreen His-mHTT/GST-CaM binding, luminescence. inhibition, % at 15 µM. hit rate 3.6% among 190,000. AID 1671202;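 note: 0% = both proteins with DMSO and 100% = one protein alone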
* marks the source's active call; other numbers are inactive results; i = inactive; . = no result given; ! = a repeat was not active. Cut-off read from the data, not from the text of the source: active = inhibition above about 50%; inactive = the rest.

SMILES	Pf apPOL inh	mHTT-CaM PPI inh
COc1cc(Br)c(S(=O)(=O)N2CCN(C)CC2)cc1OC	-9	0
Cn1cc(Cn2ccc(N)n2)cn1	.	1
CC(C)(C)C1CCc2c(sc3c2C(=O)NC(c2ccccc2)N3)C1 (configuration not stated)	-11	0
COc1ccc(-c2cc([C@H]3[C@@H]4C=CCC[C@@]4(C)C(=O)N3Cc3ccccc3)ccc2F)cc1OC	-3	47
CN(C)CC(=O)N1CC(c2nc(-c3ccc(F)cc3)no2)C2(CCOCC2)C1 (configuration not stated)	-2	11
CN(Cc1ccccc1)C(=O)c1cc2n(n1)C(C(F)(F)F)CC(c1ccccc1)N2 (configuration not stated)	23	53*
Cn1c(N2CCC(C(=O)NCc3cccs3)CC2)cc(=O)n(C)c1=O	-2	40
Cc1c(Cl)c(C(F)(F)F)nn1CC(=O)Nc1ccc(Cl)c(Cl)c1	-1	100*
COc1ccc(N2C[C@H](C)[C@@H](CC(=O)Nc3ccc(Br)cc3)C2=O)cc1	0	-5
O=C1OCCN1C(=O)[C@H]1[C@H](c2ccc(F)cc2)C(c2cccc(Cl)c2)=NN1c1ccccc1	1	19
Cc1cc2c(cc1C)NC(c1ccc(Cl)c([N+](=O)[O-])c1)C1=C(CC(C)(C)CC1=O)N2 (configuration not stated)	4	47
O=C(Nc1ccc2c(c1)OCCO2)C1CCN(c2cc(N3CCSCC3)ncn2)CC1	-9	64*
CCC(C)c1ccccc1OCC(O)CNC(C)(C)C(C)(C)C (configuration not stated)	-6	100*
CC1CCCCC1NC(=O)Nc1cn(C)c2ccccc12 (configuration not stated)	-1	-10
O=C1CC(c2ccco2)Sc2nc(-c3ccc(F)cc3)nn21 (configuration not stated)	-8	100*
CC1(C)CCC(C)(C)c2cc3c(cc21)C(C)(C)CCC3(C)C	-8	.
COc1ccc(CCNC(=O)C2CCCN(c3ccc(-c4ccco4)nn3)C2)cc1OC (configuration not stated)	-7	2
COc1cc(C2C3=C(CCCC3=O)Nc3ccc4ncccc4c32)ccc1OCc1ccccc1 (configuration not stated)	-1	100*
CC=CC(=O)N1CCCSCC1CN1CCCC1 (configuration not stated)	-9	9
COc1ccc(Cc2cnc(NC(=O)c3ccc(N4CCOCC4)c([N+](=O)[O-])c3)s2)cc1	-3	5
O=C(c1ccco1)N1CCN(CC(=O)N2CCCc3c2c(=O)oc2ccc(O)cc32)CC1	8	1
O=C(NCCc1ccccc1)N1CCCC1c1nc(-c2cccc(Cl)c2)no1 (configuration not stated)	-3	61*
CCOc1ccc(N2Cc3ccc(C(=O)NN)cc3C2)cc1	0	31
CN1CCN(Cc2cncc(-c3cc4ccccc4s3)c2)CC1	-1	55*
O=C(CN1CC(c2nc(Cc3ccccc3)no2)C1)c1ccc(Cl)cc1	20	57*
SMILES	Pf apPOL inh	mHTT-CaM PPI inh
CCCC1N=C(c2cccc(OC)c2)CC(c2ccccc2O)N1 (configuration not stated)	-5	45
COc1cc(/C=C2/C(=O)N(c3ccccc3)N=C2C)cc(Br)c1O	7	55*
COc1cc(C2NC(=O)NC(C)=C2C(=O)Nc2ccc(F)c(F)c2)ccc1O (configuration not stated)	-2	0
OCCN1CCN(C(c2cccs2)c2ccc3cccnc3c2O)CC1 (configuration not stated)	96*	100*
Nc1nc(-c2ccc(-c3ccccc3)cc2)cs1	0	45
Cc1[nH]c2ccccc2c1/C=c1\sc2nc3ccccc3n2c1=O	0	7
N/C(=N\OS(=O)(=O)c1ccccc1)c1ccccn1	1	i
CC1=NN(C(=O)c2cccc(Cl)c2)C(O)(c2ccc(Cl)cc2)C1 (configuration not stated)	-8	54*
Cc1[nH]c2ccccc2c1-c1csc(-c2cccnc2)n1	0	33
COc1cccc2c1OC1(CCCCC1)N1N=C(c3ccccc3)CC21 (configuration not stated)	-4	13
Cc1cccc(N2CCN(C(=O)c3cn4c(n3)COCC4)CC2)c1C	0	5
CSC(=NCc1ccco1)NC#N	-1	.
O=C(CS(=O)(=O)c1ccc(Cl)cc1)Nc1nc2ccc([N+](=O)[O-])cc2s1	-2	-6
CCOc1ccc(C(=O)N2CCN(c3ccc([N+](=O)[O-])c(NCc4ccccc4)c3)CC2)cc1	-6	-3
Cc1ccc2nc(NC(=O)CSc3nc(N)cc(=O)[nH]3)sc2c1	1	11
Cc1ccnc(Nc2nc(-c3ccncc3)cs2)c1	3	28
O=C(Nc1cc(Cl)ccc1O)c1cccc(S(=O)(=O)N2CCCC2)c1	-5	51*
COc1cc(/C=C2\SC(=O)N(Cc3ccc(F)cc3)C2=O)c(Br)cc1O	0	75*
CC(SC1CC(=O)N(c2ccccc2)C1=O)C(=O)O (configuration not stated)	4	.
COc1ccc(C)cc1NC(=O)C(=O)NCc1cccnc1	8	2
CCOc1ccc2nc(N(Cc3ccccn3)C(=O)c3cccc([N+](=O)[O-])c3)sc2c1	3	-5
Cc1cc(C(=O)N(CC(C)C)CC(C)C)ccc1[N+](=O)[O-]	-2	1
COc1ccc(-c2ccc(OC)c([C@H]3[C@@H]4C=CCC[C@@]4(C)C(=O)N3Cc3ccccc3)c2)cc1OC	-2	76*
O=C(c1ccn2c(-c3ccccc3)nnc2c1)N1CCCC1	-3	-4
C=CCOc1ccc(/C=C2/C(=O)N(c3ccc(Cl)c(Cl)c3)N=C2C)cc1OC	-4	6
SMILES	Pf apPOL inh	mHTT-CaM PPI inh
Cc1ccc(C)c(Nc2c(-c3nc(C)no3)cnc3nc(C)ccc23)c1	3	27
Cc1cccc(-n2c(=O)n(C3CC3)c(=O)c3c2ncn3Cc2ccccc2C)c1	-1	18
COCCn1cc2c3c(cccc31)CN(C(=O)COc1cccc(C)c1)CC2	-4	35
COc1ccc(NC(=O)C2CN(S(=O)(=O)C3CC3)CC23CCCCC3)cc1 (configuration not stated)	9	58*
O=C(CN(c1cc(C(F)(F)F)ccc1Cl)S(=O)(=O)c1ccccc1)Nc1ccccc1	-5	99*
COc1ccccc1NC(=O)N1CCN(C2=CC3=NC(C)CN3C=N2)CC1 (configuration not stated)	0	4
CN(C)C=NC(=O)/C(C#N)=C1\CCc2ccccc2N1	-6	2
CCCCN(CCCC)S(=O)(=O)c1cc(Br)cc2c1N(C(C)=O)CC2	-2	10
COc1ccccc1CNC(=O)C(=O)Nc1ccc(C)cc1[N+](=O)[O-]	-6	2
CCn1ccc2oc(C)c(C(=O)N3CCC(Cc4ccccc4)CC3)c2c1=O	1	93*
Cc1cc(C)c2c(=O)[nH]c(SCC(=O)c3ccc(Br)cc3)nc2n1	2	-1
Cc1c(C=O)c2ccccc2n1CC(=O)NCc1cccs1	-1	0
CC1CCC(C)N(C(=O)c2cc3n(n2)C(C(F)(F)F)CC(c2ccccc2)N3)C1 (configuration not stated)	-1	30
Fc1ccc(-c2cn(-c3ccccc3)c(=Nc3ccccc3)s2)cc1F	0	.
Cc1ccc(NC(=O)c2cc(N3C(=O)C=CC3=O)ccc2Cl)cc1C	-4	92*
CCCC1CCC2(CCCN2CCOC(=S)Nc2ccccc2)CC1 (configuration not stated)	-7	61*
Cc1ccc(C2=N/C(=C\C(Br)=C\c3ccccc3)C(=O)O2)cc1[N+](=O)[O-]	2	57*
CCn1c(C)cc(=O)c2cc(C(=O)Nc3cccc(OC)c3)ccc21	-2	-5

Source: PubChem BioAssay
